From ChEMBL document CHEMBL2218924, “A broad activity screen in support of a chemogenomic map for kinase signalling research and drug discovery” (Biochem J, 2013) come the findings set out here.

Test [1] deals with MAP kinase-activated protein kinase 2 (Homo sapiens) (UniProt P49137). The note with it: at 10 µM.
For test [2], the target named is MAP kinase-activated protein kinase 3 (Homo sapiens) (UniProt Q16644). As to conditions: at 10 µM.
Test [3] concerns the target Serine/threonine-protein kinase MARK1 (Homo sapiens) (UniProt Q9P0L2). As to conditions: at 1 µM.
The target is the same in test [4]. The note with it: at 10 µM.
For test [5], the target named is Dual specificity mitogen-activated protein kinase kinase 1 (Homo sapiens) (UniProt Q02750). The note with it: at 1 µM.
Dual specificity mitogen-activated protein kinase kinase 1 (Homo sapiens), sequence (Q02750 whole entry): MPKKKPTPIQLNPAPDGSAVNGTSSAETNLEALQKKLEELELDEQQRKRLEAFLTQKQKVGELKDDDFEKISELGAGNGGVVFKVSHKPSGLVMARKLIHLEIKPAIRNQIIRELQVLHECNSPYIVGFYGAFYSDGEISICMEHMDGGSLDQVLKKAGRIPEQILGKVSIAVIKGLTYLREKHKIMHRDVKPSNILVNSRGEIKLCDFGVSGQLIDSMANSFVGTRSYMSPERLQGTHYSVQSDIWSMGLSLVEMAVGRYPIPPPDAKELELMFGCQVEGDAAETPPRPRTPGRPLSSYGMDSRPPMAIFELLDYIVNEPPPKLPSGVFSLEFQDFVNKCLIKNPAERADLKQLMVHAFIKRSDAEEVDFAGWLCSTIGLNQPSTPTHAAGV
Test [6] has the same target. As to conditions: at 10 µM.
Test [7] deals with Maternal embryonic leucine zipper kinase (Homo sapiens) (UniProt Q14680). The note with it: at 1 µM.
Test [8] has the same target. As to conditions: at 10 µM.
In test [9] the target is Misshapen-like kinase 1 (Homo sapiens) (UniProt Q8N4C8). As to conditions: at 1 µM.
The target is the same in test [10]. The note with it: at 10 µM.
The target of test [11] is T1, Dual specificity mitogen-activated protein kinase kinase 6 (Homo sapiens) (UniProt P52564).
T1 sequence (whole entry): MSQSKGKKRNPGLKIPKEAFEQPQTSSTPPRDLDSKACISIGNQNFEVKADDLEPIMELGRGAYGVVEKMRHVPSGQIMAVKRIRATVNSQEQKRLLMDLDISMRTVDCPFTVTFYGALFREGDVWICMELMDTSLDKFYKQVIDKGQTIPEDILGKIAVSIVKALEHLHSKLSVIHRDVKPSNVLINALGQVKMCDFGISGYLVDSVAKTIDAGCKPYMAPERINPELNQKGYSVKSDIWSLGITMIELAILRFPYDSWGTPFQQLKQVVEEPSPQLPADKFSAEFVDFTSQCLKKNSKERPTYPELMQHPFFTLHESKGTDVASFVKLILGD
As to conditions: at 1 µM.

Test [12] concerns the target T1, Dual specificity mitogen-activated protein kinase kinase 6 (Homo sapiens). As to conditions: at 10 µM.
Test [13] deals with T2, Dual specificity mitogen-activated protein kinase kinase 7 (Homo sapiens) (UniProt O14733).
T2 sequence (whole entry): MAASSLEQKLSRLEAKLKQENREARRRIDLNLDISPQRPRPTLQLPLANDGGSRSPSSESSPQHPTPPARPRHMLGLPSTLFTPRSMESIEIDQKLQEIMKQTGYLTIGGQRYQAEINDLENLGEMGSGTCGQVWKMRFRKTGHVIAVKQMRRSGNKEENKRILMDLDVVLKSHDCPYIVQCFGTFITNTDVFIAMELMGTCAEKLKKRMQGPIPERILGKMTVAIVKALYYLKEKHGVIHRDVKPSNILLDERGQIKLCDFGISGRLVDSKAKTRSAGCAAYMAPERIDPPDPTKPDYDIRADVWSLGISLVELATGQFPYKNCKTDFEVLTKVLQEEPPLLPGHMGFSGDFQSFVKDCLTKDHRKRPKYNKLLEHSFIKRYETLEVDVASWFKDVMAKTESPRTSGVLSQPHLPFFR
The note with it: at 1 µM.

Test [14] deals with T2, Dual specificity mitogen-activated protein kinase kinase 7 (Homo sapiens). The note with it: at 10 µM.
Test [15] deals with Myosin light chain kinase, smooth muscle (Homo sapiens) (UniProt Q15746). The note with it: at 1 µM.
Myosin light chain kinase, smooth muscle (Homo sapiens), sequence (Q15746 whole entry): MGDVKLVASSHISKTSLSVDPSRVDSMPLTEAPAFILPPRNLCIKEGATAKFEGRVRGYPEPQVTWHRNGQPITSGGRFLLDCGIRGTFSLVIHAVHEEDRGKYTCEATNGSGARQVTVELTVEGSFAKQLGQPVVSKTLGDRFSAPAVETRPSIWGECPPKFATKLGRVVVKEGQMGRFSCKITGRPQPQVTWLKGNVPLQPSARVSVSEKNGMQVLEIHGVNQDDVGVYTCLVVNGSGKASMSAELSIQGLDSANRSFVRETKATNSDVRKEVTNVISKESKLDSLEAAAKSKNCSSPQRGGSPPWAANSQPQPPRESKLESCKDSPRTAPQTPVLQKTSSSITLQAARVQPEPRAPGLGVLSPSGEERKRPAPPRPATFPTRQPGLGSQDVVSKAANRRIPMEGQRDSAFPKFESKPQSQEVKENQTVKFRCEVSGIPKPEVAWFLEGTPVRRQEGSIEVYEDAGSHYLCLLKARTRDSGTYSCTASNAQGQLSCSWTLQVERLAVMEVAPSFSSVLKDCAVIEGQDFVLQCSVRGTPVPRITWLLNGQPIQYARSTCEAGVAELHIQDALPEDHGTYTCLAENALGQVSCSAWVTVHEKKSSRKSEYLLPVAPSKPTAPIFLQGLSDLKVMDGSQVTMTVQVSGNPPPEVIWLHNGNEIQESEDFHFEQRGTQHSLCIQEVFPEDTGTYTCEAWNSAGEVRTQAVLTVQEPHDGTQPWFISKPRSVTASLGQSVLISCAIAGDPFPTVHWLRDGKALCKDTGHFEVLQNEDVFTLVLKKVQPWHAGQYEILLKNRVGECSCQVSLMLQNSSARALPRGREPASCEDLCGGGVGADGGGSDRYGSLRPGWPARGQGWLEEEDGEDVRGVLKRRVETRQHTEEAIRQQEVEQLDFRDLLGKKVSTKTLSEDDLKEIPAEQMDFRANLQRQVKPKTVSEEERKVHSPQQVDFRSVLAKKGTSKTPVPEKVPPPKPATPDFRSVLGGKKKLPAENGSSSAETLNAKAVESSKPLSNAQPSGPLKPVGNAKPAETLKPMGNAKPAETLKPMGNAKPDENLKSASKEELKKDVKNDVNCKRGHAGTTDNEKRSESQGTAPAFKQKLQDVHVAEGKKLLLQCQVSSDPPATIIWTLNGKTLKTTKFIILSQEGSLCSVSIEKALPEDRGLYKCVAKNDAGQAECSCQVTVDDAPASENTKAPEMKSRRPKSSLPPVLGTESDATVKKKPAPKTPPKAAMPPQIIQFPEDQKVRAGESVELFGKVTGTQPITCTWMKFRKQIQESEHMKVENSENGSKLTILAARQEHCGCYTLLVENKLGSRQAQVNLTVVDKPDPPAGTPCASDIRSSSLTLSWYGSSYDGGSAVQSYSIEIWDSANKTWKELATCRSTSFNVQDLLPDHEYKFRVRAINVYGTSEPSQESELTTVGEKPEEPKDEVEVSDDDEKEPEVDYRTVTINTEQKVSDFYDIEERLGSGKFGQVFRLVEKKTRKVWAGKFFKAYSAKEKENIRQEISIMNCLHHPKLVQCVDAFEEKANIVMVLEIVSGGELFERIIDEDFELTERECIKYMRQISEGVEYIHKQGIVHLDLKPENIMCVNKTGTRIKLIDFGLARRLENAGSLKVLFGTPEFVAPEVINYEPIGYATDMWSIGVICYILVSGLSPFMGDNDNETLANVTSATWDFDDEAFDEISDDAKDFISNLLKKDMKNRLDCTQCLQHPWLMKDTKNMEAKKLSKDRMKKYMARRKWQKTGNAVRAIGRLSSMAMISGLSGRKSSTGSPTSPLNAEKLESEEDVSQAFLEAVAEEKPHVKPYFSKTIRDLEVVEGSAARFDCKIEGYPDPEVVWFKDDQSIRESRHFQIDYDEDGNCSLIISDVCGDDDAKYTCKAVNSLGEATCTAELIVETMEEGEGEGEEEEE
Test [16] shares this target. The note with it: at 10 µM.
Test [17] concerns the target Mitogen-activated protein kinase kinase kinase 9 (Homo sapiens) (UniProt P80192). The note with it: at 1 µM.
Test [18] has the same target. As to conditions: at 10 µM.
The target in test [19] is Serine/threonine-protein kinase MRCK alpha (Homo sapiens) (UniProt Q5VT25). As to conditions: at 1 µM.
Serine/threonine-protein kinase MRCK alpha (Homo sapiens), sequence (Q5VT25 whole entry): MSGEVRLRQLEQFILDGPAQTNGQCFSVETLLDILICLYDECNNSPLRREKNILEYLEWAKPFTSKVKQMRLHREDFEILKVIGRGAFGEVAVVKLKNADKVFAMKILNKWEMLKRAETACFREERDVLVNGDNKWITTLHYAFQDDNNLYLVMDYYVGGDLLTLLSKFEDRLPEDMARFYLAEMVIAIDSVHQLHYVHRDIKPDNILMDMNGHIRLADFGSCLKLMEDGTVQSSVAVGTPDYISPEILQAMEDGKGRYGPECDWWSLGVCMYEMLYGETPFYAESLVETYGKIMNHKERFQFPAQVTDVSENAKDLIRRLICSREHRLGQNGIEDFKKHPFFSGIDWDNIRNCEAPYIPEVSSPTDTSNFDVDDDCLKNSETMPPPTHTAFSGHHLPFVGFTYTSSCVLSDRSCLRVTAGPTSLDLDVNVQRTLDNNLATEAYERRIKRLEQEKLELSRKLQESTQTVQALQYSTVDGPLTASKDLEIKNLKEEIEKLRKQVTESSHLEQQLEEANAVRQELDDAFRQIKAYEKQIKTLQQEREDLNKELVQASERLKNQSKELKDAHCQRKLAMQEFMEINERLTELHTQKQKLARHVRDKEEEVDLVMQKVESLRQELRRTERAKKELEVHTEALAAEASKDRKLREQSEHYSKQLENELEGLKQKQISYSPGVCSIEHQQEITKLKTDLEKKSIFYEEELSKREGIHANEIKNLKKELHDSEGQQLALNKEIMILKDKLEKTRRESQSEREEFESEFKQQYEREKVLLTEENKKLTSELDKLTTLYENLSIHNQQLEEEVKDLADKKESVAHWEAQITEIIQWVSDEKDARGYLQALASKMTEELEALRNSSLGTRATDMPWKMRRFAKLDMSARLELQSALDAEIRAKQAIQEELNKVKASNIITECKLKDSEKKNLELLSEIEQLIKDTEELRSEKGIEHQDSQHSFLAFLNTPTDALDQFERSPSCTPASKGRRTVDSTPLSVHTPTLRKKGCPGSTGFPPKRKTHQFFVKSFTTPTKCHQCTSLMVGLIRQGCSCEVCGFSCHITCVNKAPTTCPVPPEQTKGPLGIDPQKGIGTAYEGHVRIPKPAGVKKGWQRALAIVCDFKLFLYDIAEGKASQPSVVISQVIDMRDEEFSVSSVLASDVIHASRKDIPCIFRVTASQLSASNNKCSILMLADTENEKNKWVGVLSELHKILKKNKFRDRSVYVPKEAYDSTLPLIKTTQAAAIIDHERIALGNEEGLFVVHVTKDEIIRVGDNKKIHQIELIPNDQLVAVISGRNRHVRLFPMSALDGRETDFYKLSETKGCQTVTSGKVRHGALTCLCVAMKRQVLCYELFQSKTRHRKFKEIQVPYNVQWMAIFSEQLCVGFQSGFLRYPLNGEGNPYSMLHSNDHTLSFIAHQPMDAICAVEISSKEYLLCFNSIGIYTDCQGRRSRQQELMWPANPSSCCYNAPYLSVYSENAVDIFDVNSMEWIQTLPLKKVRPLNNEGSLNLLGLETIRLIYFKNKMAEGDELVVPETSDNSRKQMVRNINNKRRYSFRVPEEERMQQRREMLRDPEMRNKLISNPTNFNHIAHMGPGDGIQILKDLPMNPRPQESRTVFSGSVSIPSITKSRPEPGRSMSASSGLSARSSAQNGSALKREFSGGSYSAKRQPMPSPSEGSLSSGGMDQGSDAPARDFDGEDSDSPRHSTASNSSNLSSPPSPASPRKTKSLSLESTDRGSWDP
Test [20] has the same target. The note with it: at 10 µM.

Mitogen-activated protein kinase kinase kinase 9 (Homo sapiens), sequence (P80192 whole entry, looked up): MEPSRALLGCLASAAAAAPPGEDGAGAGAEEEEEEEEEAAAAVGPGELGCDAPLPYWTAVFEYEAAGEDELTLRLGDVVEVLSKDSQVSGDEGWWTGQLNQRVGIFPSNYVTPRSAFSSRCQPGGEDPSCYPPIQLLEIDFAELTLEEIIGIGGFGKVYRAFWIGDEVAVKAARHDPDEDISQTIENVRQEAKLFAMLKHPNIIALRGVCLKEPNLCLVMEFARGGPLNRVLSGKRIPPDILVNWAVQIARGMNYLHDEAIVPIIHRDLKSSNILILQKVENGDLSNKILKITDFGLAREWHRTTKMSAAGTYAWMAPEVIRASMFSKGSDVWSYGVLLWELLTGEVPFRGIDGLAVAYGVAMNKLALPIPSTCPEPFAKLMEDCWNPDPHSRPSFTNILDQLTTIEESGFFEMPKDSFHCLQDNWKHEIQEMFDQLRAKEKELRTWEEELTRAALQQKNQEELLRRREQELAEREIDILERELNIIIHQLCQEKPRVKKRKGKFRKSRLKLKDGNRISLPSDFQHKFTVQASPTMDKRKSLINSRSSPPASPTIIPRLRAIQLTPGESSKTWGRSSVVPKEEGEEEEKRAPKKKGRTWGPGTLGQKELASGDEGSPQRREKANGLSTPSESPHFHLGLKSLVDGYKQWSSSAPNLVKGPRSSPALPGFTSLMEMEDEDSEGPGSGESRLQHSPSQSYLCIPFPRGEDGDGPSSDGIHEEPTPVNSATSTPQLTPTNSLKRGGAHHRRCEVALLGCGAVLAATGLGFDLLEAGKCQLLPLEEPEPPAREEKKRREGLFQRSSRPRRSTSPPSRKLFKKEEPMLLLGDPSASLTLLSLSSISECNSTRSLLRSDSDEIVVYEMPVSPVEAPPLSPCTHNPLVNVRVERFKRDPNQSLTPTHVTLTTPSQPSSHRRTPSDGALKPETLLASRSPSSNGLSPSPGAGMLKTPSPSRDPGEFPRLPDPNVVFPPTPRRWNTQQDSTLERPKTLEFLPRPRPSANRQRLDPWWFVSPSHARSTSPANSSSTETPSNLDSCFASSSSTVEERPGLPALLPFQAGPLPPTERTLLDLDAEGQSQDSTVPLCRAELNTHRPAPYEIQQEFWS

`Oc1c2ccccc2c2c3c(cccc13)N=N2`: the residual activity in test [1] was found to be 69%; in [2], 103%; in [3] it was 38%; in test [4], 6%; in test [5], 75%; in test [6], 50%. Besides, the residual activity in test [7] is 13%; in [8], 0%; in [9] it was 86%; in test [10], 50%; in test [11], 82%; in test [12], 13%. The residual activity in [13] was 58%; in test [14], 6%; in test [15] it was 29%; in test [16] it was 3%; in test [17] it was 13%; in [18], 4%. Besides, the values for the residual activity in test [19] and in test [20] were 115% and 116%, respectively.

Regarding `CCN(CC)CCCCN1c2ccccc2Oc2ccc(Cl)cc21`, the residual activity amounted to 133% in [1]; 146% in [2]; 106% in test [3]; 106% in test [4]; 117% in test [5]; 115% in test [6]. The residual activity in test [7] is 96%; in test [8], 105%; in [9], 107%; in [10], 95%; in test [11] it was 99%; in test [12] it was 119%. Also, the residual activity in test [13] was 120%; in [14], 118%; in test [15] it was 79%; in [16] it was 102%; in [17], 93%; in test [18] it was 102%. The residual activity in [19] came out at 133%; in test [20], 119%.

Take `Cn1cc(/C=C2\C(=O)Nc3ccc(S(N)(=O)=O)cc32)c2ccccc21`: the residual activity came out at 71% in test [1]; 88% in [2]; 23% in test [3]; 7% in test [4]; 42% in test [5]; 19% in [6]. The residual activity in [7] stood at 42%; in test [8], 51%; in test [9], 56%; in test [10] it was 61%; in test [11], 69%; in test [12], 85%. The residual activity in test [13] was 89%; in test [14] it was 59%; in test [15] it was 63%; in test [16], 82%; in test [17], 6%; in test [18] it was 3%. The results for the residual activity in test [19] and in test [20] were 103% and 89%, respectively.

Take `O=C1NC(=O)/C(=C\c2ccc3nccnc3c2)S1`: the residual activity in test [1] was determined as 85%; in [2] it was 91%; in test [3], 86%; in test [4], 71%; in test [5] it was 108%; in [6], 84%. In addition, the residual activity was found to be 64% in [7]; 31% in test [8]; 89% in [9]; 61% in test [10]; 95% in test [11]; 85% in test [12]. The residual activity in test [13] came to 96%; in [14], 88%; in [15] it was 81%; in test [16], 62%; in test [17] it was 80%; in test [18], 53%. Also, the figures for the residual activity in test [19] and in [20] were 106% and 93%, respectively.

As for `COc1ccc(S(=O)(=O)N(CCO)c2ccccc2CN(C)C/C=C/c2ccc(Cl)cc2)cc1`, the residual activity is 73% in test [1]; 84% in test [2]; 83% in test [3]; 77% in test [4]; 97% in test [5]; 79% in test [6]. For the same compound, the residual activity is 90% in test [7]; 63% in [8]; 98% in test [9]; 97% in test [10]; 99% in test [11]; 74% in test [12]. Further, the residual activity in test [13] was 101%; in test [14], 73%; in test [15], 97%; in [16], 41%; in test [17], 99%; in [18], 92%. Besides, the residual activity turned out to be 119% in [19] and 113% in test [20].

With `CC(=O)O/N=C1\C(=C2\C(=O)Nc3cc(Br)ccc32)Nc2ccccc21`, the residual activity in test [1] came to 93%; in [2], 90%; in test [3] it was 77%; in [4], 39%; in test [5] it was 98%; in test [6], 113%. Besides, the residual activity was found to be 69% in test [7]; 52% in test [8]; 103% in test [9]; 86% in [10]; 96% in test [11]; 76% in test [12]. For the same compound, the residual activity in test [13] is 83%; in test [14], 105%; in test [15], 90%; in test [16] it was 71%; in test [17] it was 55%; in test [18], 16%. Further, the residual activity in test [19] stood at 93%; in test [20], 101%.

With `CC(C)n1cnc2c(NCc3ccccc3)nc(NCCCO)nc21`, the residual activity was 90% in [1]; 80% in test [2]; 81% in test [3]; 81% in test [4]; 103% in test [5]; 110% in test [6]. Moreover, the residual activity in test [7] came out at 86%; in test [8], 77%; in test [9], 108%; in [10], 100%; in test [11], 94%; in [12] it was 74%. For the same compound, the residual activity in [13] was 91%; in [14], 75%; in test [15], 93%; in test [16] it was 74%; in [17], 97%; in test [18], 73%. Further, the residual activity in test [19] is 86%; in test [20], 83%.

For `CC#CC(=O)Nc1cc2c(Nc3ccc(F)c(Cl)c3)ncnc2cn1`, the residual activity is 92% in test [1]; 96% in test [2]; 87% in test [3]; 83% in test [4]; 111% in test [5]; 103% in test [6]. Also, the residual activity in test [7] was determined as 76%; in test [8], 99%; in [9], 96%; in test [10] it was 91%; in [11], 77%; in test [12] it was 140%. In addition, the residual activity in test [13] came out at 97%; in [14], 90%; in [15] it was 73%; in test [16], 110%; in [17], 98%; in test [18], 100%. In addition, the residual activity in test [19] came to 98%; in test [20], 87%.

Take `Cc1cncc2cccc(S(=O)(=O)N3CCCN(C(=O)CN)C[C@H]3C)c12`: the residual activity in [1] worked out at 87%; in [3], 73%; in test [4], 43%; in [7] it was 74%; in [8], 24%; in [9], 91%. For the same compound, the residual activity in test [10] came to 72%; in [13], 82%; in [15], 94%; in [16], 99%; in test [17], 86%; in test [18], 62%. Moreover, the residual activity is 98% in test [19] and 99% in test [20].

As to `CCN(CC)C(=O)c1ccc(Nc2nc(OCC3CCCCC3)c3nc[nH]c3n2)cc1`, the residual activity in test [1] was 39%; in test [2], 69%; in test [3], 60%; in test [4] it was 17%; in [5], 48%; in test [6], 48%. In addition, the residual activity in test [7] is 40%; in [8] it was 3%; in test [9], 94%; in test [10] it was 63%; in test [11] it was 75%; in [12], 41%. The residual activity in test [13] worked out at 56%; in test [14], 16%; in test [17], 2%; in [18], 1%; in test [19] it was 99%; in [20], 73%.

For `COc1cc2ncnc(Nc3ccc(NC(=O)c4ccccc4)cc3)c2cc1OC`, the residual activity in [1] was found to be 98%; in [2], 93%; in [3] it was 105%; in test [4], 95%; in [7] it was 77%; in [8], 50%. In addition, the residual activity in [10] amounted to 92%; in [12], 97%; in test [13], 92%; in test [14] it was 74%; in [15] it was 77%; in [16], 96%. Moreover, the residual activity came out at 72% in [17], 22% in test [18] and 105% in test [19].

`N#Cc1cnc2cnc(NCc3cccnc3)cc2c1Nc1ccc(F)c(Cl)c1`: the residual activity in test [1] is 64%; in test [3] it was -1%; in [4], -1%; in test [5], 91%; in test [6], 91%; in test [7], 2%. Further, the residual activity stood at 0% in test [8]; 93% in test [9]; 90% in test [10]; 10% in [11]; 7% in test [12]; 83% in [13]. Moreover, the residual activity in test [14] turned out to be 74%; in test [15], 69%; in [16] it was 46%; in test [17], 99%; in test [18], 99%; in test [19] it was 14%. Besides, the residual activity in [20] was found to be 9%.

For the compound `COc1cc2ncc(-c3ccccc3)nc2cc1OC`, the residual activity in test [1] is 80%; in [3] it was 90%; in test [4] it was 80%; in test [7], 69%; in test [8] it was 60%; in test [9], 92%. The residual activity stood at 62% in test [10]; 92% in test [11]; 92% in test [12]; 90% in [13]; 90% in test [14]; 78% in [15]. Further, the residual activity in test [16] turned out to be 86%; in test [17], 94%; in [18] it was 60%; in test [20], 93%.

As for `O=C(O)c1ccc2c3c1cccc3c(=O)n1c3ccccc3nc21`, the residual activity in test [1] was found to be 95%; in [2], 106%; in [3], 81%; in test [4], 35%; in test [5], 94%; in test [6], 97%. Moreover, the residual activity in test [7] came to 91%; in test [8], 53%; in [10], 5%; in test [11], 92%; in test [12], 64%; in [13], 87%. For the same compound, the residual activity in test [14] turned out to be 46%; in test [15], 88%; in test [16], 35%; in test [17], 33%; in test [18], 5%; in test [19] it was 107%. Also, the residual activity in [20] came to 115%.
